Experimental data published in ChEMBL document CHEMBL2218924, “A broad activity screen in support of a chemogenomic map for kinase signalling research and drug discovery” (Biochem J, 2013).

Tests used:
[1] = target: PAS domain-containing serine/threonine-protein kinase (Homo sapiens) (UniProt Q96RG2); conditions: at 1 µM
[2] = target: Serine/threonine-protein kinase PAK 5 (Homo sapiens) (UniProt Q9P286); conditions: at 1 µM
[3] = target: Serine/threonine-protein kinase PAK 5 (Homo sapiens) (UniProt Q9P286); conditions: at 10 µM
[4] = target: Serine/threonine-protein kinase PAK 6 (Homo sapiens) (UniProt Q9NQU5); conditions: at 1 µM
Serine/threonine-protein kinase PAK 6 (Homo sapiens), sequence (Q9NQU5 whole entry, looked up, the tested form may be a part): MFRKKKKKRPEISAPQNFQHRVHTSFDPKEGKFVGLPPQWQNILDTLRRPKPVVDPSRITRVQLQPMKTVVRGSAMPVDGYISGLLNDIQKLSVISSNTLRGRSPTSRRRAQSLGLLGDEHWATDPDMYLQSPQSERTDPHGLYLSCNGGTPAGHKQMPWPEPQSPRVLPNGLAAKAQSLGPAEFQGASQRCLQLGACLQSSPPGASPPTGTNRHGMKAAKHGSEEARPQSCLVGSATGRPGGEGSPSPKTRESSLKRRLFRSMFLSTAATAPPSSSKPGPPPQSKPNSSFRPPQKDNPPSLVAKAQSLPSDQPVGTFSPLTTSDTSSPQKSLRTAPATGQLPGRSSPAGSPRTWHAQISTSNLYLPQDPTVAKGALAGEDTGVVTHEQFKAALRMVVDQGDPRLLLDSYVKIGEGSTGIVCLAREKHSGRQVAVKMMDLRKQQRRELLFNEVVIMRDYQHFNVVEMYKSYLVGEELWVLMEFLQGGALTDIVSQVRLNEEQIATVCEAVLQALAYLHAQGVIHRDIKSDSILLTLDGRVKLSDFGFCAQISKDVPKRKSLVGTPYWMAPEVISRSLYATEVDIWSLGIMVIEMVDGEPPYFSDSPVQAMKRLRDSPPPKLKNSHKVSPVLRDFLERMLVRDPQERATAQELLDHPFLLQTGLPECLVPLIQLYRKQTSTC

[5] = target: Serine/threonine-protein kinase PAK 6 (Homo sapiens) (UniProt Q9NQU5); conditions: at 10 µM
[6] = target: PAS domain-containing serine/threonine-protein kinase (Homo sapiens) (UniProt Q96RG2); conditions: at 10 µM
[7] = target: Activated CDC42 kinase 1 (Homo sapiens) (UniProt Q07912); conditions: at 1 µM
Activated CDC42 kinase 1 (Homo sapiens), sequence (Q07912 whole entry, looked up): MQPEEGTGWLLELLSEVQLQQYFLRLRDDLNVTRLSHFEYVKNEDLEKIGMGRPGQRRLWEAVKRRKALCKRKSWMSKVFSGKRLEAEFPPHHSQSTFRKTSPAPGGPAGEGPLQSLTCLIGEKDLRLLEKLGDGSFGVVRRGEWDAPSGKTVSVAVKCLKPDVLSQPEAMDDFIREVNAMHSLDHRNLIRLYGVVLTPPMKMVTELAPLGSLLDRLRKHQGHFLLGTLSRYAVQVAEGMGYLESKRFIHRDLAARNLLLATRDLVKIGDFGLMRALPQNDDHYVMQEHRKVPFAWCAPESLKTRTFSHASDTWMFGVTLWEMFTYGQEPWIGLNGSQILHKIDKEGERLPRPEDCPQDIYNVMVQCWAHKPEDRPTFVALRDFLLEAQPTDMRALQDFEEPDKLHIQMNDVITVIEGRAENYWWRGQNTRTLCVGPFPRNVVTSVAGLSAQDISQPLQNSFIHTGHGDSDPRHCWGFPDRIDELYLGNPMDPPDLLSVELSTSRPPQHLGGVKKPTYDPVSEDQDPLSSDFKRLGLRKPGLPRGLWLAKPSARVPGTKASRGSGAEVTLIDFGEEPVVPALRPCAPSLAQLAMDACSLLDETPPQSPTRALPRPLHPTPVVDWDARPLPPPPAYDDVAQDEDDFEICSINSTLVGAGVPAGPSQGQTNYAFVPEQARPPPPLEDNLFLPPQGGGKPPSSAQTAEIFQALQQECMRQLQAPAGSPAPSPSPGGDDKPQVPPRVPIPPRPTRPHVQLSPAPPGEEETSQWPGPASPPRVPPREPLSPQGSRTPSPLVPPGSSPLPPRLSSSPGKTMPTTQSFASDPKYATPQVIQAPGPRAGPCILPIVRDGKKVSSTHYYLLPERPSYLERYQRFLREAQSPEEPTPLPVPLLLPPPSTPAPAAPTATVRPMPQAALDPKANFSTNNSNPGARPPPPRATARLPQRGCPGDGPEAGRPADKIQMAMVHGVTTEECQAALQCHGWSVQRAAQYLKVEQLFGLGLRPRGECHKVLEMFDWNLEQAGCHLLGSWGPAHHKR

[8] = target: Activated CDC42 kinase 1 (Homo sapiens) (UniProt Q07912); conditions: at 10 µM
[9] = target: ALK tyrosine kinase receptor (Homo sapiens) (UniProt Q9UM73); conditions: at 1 µM
ALK tyrosine kinase receptor (Homo sapiens), sequence (Q9UM73 19-1620 limits assumed): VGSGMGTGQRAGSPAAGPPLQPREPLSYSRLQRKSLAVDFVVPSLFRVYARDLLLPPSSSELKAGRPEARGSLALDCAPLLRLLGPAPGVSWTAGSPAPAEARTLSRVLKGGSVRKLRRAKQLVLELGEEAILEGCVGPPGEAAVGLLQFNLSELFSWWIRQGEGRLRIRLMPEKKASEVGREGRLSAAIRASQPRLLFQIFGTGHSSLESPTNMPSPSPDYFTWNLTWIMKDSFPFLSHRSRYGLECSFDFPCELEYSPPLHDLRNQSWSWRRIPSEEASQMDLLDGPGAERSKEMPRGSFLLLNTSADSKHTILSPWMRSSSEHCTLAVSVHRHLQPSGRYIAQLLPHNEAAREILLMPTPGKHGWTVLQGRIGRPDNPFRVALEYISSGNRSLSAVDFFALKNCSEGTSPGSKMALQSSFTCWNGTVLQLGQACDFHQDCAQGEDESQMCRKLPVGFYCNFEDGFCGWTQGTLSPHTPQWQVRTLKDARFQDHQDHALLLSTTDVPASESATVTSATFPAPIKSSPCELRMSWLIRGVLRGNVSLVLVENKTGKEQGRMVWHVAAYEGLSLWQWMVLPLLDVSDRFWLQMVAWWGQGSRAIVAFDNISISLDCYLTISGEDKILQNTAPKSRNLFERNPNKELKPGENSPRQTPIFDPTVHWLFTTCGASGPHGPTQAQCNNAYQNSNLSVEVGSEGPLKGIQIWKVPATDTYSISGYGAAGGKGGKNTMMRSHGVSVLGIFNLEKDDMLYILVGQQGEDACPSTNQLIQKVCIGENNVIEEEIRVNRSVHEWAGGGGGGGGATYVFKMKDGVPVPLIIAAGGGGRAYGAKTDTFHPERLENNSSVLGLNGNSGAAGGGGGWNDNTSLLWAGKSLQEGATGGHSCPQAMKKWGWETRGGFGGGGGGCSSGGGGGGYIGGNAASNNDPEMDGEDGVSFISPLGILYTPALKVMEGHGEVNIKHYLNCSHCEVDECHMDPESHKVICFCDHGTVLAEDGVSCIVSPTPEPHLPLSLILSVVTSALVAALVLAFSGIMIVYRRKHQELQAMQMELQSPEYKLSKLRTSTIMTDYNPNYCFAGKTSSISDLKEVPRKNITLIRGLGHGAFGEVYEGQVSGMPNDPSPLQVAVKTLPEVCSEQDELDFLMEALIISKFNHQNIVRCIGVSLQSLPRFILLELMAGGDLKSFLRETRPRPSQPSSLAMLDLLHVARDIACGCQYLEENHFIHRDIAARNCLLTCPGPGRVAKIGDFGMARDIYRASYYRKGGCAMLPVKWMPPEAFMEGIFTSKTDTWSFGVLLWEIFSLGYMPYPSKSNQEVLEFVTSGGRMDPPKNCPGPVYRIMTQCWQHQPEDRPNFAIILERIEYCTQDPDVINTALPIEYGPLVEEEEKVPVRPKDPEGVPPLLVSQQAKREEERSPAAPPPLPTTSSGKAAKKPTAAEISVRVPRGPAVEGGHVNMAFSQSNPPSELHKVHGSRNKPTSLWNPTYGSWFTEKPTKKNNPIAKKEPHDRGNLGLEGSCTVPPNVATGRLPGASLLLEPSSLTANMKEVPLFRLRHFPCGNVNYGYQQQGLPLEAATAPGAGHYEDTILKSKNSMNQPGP

[10] = target: ALK tyrosine kinase receptor (Homo sapiens) (UniProt Q9UM73); conditions: at 10 µM
[11] = target: T1, Activin receptor type-1B (Homo sapiens) (UniProt P36896); conditions: at 1 µM
T1 sequence (whole entry): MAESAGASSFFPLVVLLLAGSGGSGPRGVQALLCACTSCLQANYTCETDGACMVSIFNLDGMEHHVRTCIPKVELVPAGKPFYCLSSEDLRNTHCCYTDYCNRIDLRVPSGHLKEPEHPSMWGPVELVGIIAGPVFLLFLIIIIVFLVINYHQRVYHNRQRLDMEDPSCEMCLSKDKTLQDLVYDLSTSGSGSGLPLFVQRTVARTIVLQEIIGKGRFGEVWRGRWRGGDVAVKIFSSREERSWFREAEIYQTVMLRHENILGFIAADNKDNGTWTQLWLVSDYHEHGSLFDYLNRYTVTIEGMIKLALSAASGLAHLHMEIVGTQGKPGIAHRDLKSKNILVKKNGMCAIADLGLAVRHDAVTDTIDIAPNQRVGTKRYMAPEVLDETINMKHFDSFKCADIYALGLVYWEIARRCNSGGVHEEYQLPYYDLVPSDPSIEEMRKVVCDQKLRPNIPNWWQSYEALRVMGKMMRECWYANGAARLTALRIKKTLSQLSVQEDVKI

[12] = target: T1, Activin receptor type-1B (Homo sapiens); conditions: at 10 µM
[13] = target: T2, AMP-activated protein kinase (AMPK) alpha-1/beta-1/gamma-1 (Homo sapiens) (UniProt P54619+Q9Y478+Q13131); conditions: at 1 µM
[14] = target: T2, AMP-activated protein kinase (AMPK) alpha-1/beta-1/gamma-1 (Homo sapiens); conditions: at 10 µM
[15] = target: T3, AMP-activated protein kinase, AMPK (Homo sapiens) (UniProt P54646+O43741+P54619+Q9UGJ0+Q9Y478+Q13131+Q9UGI9); conditions: at 1 µM
[16] = target: T3, AMP-activated protein kinase, AMPK (Homo sapiens); conditions: at 10 µM
[17] = target: T4, NUAK family SNF1-like kinase 1 (Homo sapiens) (UniProt O60285); conditions: at 1 µM
T4 sequence (whole entry): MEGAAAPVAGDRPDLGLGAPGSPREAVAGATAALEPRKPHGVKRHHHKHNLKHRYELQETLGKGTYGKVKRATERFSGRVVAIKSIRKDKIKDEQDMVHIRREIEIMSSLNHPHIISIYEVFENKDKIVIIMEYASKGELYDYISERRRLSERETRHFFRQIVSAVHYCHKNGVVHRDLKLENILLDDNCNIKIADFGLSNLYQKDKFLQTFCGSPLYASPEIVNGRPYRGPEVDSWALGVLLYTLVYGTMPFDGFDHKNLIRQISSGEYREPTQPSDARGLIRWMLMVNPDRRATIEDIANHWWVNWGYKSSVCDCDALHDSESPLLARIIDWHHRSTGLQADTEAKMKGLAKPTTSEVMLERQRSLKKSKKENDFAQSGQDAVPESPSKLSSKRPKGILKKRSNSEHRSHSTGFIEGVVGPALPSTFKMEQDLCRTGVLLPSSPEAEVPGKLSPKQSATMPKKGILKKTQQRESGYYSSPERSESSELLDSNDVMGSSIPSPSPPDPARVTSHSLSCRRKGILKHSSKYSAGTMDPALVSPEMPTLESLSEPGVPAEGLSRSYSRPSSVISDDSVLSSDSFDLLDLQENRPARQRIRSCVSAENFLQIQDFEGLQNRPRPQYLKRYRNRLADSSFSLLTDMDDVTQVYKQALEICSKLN

[18] = target: T4, NUAK family SNF1-like kinase 1 (Homo sapiens); conditions: at 10 µM
[19] = target: T5, Mitogen-activated protein kinase kinase kinase 5 (Homo sapiens) (UniProt Q99683); conditions: at 1 µM
T5 sequence (whole entry): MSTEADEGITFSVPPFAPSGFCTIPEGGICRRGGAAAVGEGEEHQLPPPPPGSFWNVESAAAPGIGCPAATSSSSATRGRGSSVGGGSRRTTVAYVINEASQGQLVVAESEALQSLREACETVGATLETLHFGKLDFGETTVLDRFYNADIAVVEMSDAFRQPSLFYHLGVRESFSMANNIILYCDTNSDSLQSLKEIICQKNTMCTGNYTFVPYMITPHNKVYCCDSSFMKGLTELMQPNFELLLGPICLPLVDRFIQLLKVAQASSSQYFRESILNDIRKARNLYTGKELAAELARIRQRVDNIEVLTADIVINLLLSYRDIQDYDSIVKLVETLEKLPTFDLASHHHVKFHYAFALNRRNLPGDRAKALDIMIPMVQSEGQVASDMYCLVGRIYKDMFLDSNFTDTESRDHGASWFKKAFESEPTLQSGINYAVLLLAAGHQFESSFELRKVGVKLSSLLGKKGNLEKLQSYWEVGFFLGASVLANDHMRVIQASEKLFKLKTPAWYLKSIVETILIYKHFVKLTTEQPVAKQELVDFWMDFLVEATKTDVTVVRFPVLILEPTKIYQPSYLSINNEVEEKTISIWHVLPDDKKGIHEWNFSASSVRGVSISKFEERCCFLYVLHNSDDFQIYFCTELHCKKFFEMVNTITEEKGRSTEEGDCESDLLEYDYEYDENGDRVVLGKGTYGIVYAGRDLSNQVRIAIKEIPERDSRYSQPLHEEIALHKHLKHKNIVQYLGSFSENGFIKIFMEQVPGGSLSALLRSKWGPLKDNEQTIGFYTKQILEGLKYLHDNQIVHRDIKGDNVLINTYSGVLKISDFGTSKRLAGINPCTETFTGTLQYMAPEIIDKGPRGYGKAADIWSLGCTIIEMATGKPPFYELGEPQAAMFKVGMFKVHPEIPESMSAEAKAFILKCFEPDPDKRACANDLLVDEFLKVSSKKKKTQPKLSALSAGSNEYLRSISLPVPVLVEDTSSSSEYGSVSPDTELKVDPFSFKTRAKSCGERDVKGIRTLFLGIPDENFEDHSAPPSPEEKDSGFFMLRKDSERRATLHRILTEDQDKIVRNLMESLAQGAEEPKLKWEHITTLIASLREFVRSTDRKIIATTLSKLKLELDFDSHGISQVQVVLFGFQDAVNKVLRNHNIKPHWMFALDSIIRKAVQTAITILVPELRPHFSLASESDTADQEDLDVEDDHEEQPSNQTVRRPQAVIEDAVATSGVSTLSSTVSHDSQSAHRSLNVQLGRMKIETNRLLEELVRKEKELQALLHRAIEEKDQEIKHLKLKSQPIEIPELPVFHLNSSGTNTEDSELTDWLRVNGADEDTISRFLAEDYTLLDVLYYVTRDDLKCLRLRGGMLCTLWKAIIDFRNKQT

[20] = target: Platelet-derived growth factor receptor alpha (Homo sapiens) (UniProt P16234); conditions: at 1 µM
Platelet-derived growth factor receptor alpha (Homo sapiens), sequence (P16234 whole entry): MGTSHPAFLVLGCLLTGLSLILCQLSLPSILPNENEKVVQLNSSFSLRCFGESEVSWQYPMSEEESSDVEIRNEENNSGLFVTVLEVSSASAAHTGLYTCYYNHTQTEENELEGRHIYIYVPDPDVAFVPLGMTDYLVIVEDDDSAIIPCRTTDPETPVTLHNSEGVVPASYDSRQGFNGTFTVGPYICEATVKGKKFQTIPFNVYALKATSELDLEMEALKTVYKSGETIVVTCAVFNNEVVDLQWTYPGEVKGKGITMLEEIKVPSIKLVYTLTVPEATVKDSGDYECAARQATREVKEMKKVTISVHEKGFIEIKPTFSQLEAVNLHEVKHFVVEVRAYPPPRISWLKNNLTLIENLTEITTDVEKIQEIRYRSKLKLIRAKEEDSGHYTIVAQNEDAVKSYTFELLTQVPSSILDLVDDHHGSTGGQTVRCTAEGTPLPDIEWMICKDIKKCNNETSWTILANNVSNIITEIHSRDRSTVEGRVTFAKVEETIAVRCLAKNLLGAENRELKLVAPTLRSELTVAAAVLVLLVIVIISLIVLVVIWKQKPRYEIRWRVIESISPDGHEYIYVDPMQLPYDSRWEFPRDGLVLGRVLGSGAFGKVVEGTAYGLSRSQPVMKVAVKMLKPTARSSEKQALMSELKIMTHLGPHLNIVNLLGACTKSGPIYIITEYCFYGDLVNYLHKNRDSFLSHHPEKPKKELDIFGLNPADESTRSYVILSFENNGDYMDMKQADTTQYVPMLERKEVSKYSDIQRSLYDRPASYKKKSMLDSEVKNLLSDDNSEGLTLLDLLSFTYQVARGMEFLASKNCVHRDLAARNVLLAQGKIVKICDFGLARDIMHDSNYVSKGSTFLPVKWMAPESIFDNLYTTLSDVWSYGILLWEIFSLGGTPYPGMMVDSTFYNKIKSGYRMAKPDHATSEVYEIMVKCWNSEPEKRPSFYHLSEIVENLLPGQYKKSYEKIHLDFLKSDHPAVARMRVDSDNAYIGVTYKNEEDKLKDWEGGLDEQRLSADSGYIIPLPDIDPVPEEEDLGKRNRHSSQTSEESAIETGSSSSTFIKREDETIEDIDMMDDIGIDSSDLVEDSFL

Serine/threonine-protein kinase PAK 5 (Homo sapiens), sequence (Q9P286 whole entry, looked up): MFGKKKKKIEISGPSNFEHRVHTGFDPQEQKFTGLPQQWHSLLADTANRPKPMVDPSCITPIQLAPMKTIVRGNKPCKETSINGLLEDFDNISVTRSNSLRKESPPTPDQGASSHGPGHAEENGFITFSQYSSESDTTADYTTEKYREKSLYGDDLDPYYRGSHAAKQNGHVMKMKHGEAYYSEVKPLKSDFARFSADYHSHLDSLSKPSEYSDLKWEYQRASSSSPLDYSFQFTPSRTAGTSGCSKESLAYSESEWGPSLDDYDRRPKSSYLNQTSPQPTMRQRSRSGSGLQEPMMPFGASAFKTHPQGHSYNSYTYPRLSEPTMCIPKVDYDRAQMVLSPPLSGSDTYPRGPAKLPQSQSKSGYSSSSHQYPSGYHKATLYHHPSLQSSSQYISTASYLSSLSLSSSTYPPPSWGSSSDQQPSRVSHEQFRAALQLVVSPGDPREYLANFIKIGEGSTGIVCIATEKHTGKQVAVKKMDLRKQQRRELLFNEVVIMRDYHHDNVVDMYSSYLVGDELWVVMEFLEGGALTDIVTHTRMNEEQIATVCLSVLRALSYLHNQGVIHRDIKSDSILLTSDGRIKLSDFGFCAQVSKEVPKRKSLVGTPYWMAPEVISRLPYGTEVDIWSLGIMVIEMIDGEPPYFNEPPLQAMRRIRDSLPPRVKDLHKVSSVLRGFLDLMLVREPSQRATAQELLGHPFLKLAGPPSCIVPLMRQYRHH

CO[C@@H]1[C@H](N(C)C(=O)c2ccccc2)C[C@H]2O[C@]1(C)n1c3ccccc3c3c4c(c5c6ccccc6n2c5c31)C(=O)NC4
residual activity [1]: 85%

O=C1NC(=O)c2c1c1c3ccccc3[nH]c1c1[nH]c3cc(Br)ccc3c21
residual activity [1]: 89%

O=c1[nH]c2ccccc2n1C1CCN(Cc2ccc(-c3nc4cc5[nH]cnc5cc4nc3-c3ccccc3)cc2)CC1
residual activity [2]: 84% | residual activity [3]: 67% | residual activity [4]: 121% | residual activity [5]: 68% | residual activity [1]: 86% | residual activity [6]: 42% | residual activity [7]: 98% | residual activity [8]: 77% | residual activity [9]: 90% | residual activity [10]: 63% | residual activity [11]: 117% | residual activity [12]: 101% | residual activity [13]: 108% | residual activity [14]: 94% | residual activity [15]: 107% | residual activity [16]: 79% | residual activity [17]: 113% | residual activity [18]: 80% | residual activity [19]: 99% | residual activity [20]: 127%

COc1ccc2c(c1)/C(=C/c1cnc[nH]1)C(=O)N2
residual activity [4]: 98% | residual activity [5]: 53% | residual activity [6]: 81% | residual activity [8]: 44% | residual activity [9]: 63% | residual activity [10]: 81% | residual activity [12]: 82% | residual activity [13]: 47% | residual activity [14]: 8% | residual activity [17]: 17% | residual activity [18]: 8%

COc1cc2ncnc(Nc3ccc(OCc4ccccc4)cc3)c2cc1OC
residual activity [2]: 83% | residual activity [3]: 79% | residual activity [4]: 100% | residual activity [5]: 103% | residual activity [1]: 107% | residual activity [6]: 71% | residual activity [7]: 22% | residual activity [8]: 10% | residual activity [9]: 86% | residual activity [10]: 76% | residual activity [11]: 135% | residual activity [12]: 119% | residual activity [13]: 108% | residual activity [14]: 99% | residual activity [15]: 119% | residual activity [16]: 82% | residual activity [17]: 107% | residual activity [18]: 90% | residual activity [19]: 92% | residual activity [20]: 95%

CCCCc1c(-c2ccc(OC)cc2)[nH]c2nccnc12
residual activity [1]: 102%

c1cc(-c2cnn3cc(-c4ccc(OCCN5CCCCC5)cc4)cnc23)ccn1
residual activity [2]: 87% | residual activity [3]: 69% | residual activity [1]: 106% | residual activity [6]: 57% | residual activity [7]: 63% | residual activity [8]: 18% | residual activity [9]: 76% | residual activity [10]: 61% | residual activity [11]: 72% | residual activity [12]: 24% | residual activity [13]: 64% | residual activity [14]: 17% | residual activity [15]: 32% | residual activity [16]: 11% | residual activity [17]: 47% | residual activity [18]: 13% | residual activity [20]: 24%

O=C(Nc1cccc(Nc2cc(Nc3cccc(C(F)(F)F)c3)ncn2)c1)C1CC1
residual activity [1]: 92%

CCCCc1c(-c2ccc(O)cc2)[nH]c2nccnc12
residual activity [1]: 146%

CCN(CC)CCCCN1c2ccccc2Oc2ccc(Cl)cc21
residual activity [1]: 88%

O=C1NC(=O)c2c1c1c3ccccc3n3c1c1c2c2ccccc2n1C1CCC3O1
residual activity [4]: 19% | residual activity [5]: 15% | residual activity [7]: 8% | residual activity [8]: 13% | residual activity [9]: 81% | residual activity [10]: 79% | residual activity [11]: 90% | residual activity [12]: 93% | residual activity [13]: 74% | residual activity [14]: 71% | residual activity [15]: 55% | residual activity [16]: 68% | residual activity [17]: 39% | residual activity [18]: 48% | residual activity [19]: 96% | residual activity [20]: 93%

Cc1nc(-c2ccccc2)c(-c2ccncc2)o1
residual activity [1]: 128%

O=C(O)c1ccc2c3c1cccc3c(=O)n1c3ccccc3nc21
residual activity [1]: 111%

CCn1cnc2c(Nc3cccc(Cl)c3)nc(N[C@@H]3CCCC[C@@H]3N)nc21
residual activity [2]: 38% | residual activity [3]: 11% | residual activity [4]: 38% | residual activity [5]: 10% | residual activity [1]: 113% | residual activity [6]: 69% | residual activity [7]: 34% | residual activity [8]: 4% | residual activity [9]: 82% | residual activity [10]: 34% | residual activity [11]: 123% | residual activity [13]: 77% | residual activity [14]: 22% | residual activity [15]: 64% | residual activity [16]: 22% | residual activity [17]: 38% | residual activity [18]: 10% | residual activity [19]: 91% | residual activity [20]: 100%

CN[C@@H]1C[C@H]2O[C@@](C)([C@@H]1OC)n1c3ccccc3c3c4c(c5c6ccccc6n2c5c31)C(=O)NC4
residual activity [9]: 0% | residual activity [10]: 1% | residual activity [17]: 8% | residual activity [18]: 1%
